Experimental data from PubChem BioAssay AID1434 (Sanford-Burnham Center for Chemical Genomics, 2008).
Out of some 220,000 compounds screened, about 1,600 (0.73%) were called active.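 Rule for the calls: active = mean inhibition across duplicate retests at 20 µM reaching about 50% (limit read from the data); inactive = the rest, inconclusive results apart.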 The sample as a whole holds a higher share of actives than the screen did.

Molecular target: Runt-related transcription factor 1 (Homo sapiens) + Core-binding factor subunit beta (Homo sapiens) (UniProt Q01196+Q13951)
Sequence (Q01196 whole entry, looked up, the tested form may be a part): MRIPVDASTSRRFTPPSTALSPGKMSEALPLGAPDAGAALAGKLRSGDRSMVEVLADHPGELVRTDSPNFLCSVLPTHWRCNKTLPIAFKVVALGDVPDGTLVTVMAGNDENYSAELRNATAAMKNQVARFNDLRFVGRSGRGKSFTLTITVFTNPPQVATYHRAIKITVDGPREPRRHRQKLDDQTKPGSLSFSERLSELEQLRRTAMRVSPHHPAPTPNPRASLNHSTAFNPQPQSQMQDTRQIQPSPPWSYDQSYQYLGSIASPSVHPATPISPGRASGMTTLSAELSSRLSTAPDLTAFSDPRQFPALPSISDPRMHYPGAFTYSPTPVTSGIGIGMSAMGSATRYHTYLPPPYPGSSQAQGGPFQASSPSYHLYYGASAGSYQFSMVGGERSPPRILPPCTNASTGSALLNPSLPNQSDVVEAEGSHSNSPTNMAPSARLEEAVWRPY
Sequence (Q13951 whole entry, looked up, the tested form may be a part): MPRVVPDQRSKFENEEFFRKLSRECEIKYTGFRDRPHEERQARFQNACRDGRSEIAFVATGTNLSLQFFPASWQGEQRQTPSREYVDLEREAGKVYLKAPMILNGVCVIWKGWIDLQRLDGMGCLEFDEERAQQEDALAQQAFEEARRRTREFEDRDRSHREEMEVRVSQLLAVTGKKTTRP
Assay: disruptors of Runt domain/CBFb-SMMHC interaction – biochemical, FRET, Cerulean-Runt, Venus-CBFb-SMMHC, uHTS, primary screen (AID 1434);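 note: 0% = DMSO wells and 100% = wells with excess untagged CBFb-SMMHC; inhibitors lower the FRET ratio by blocking Runt binding to CBFb-SMMHC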
Conditions: Cerulean-Runt/Venus-CBFb-SMMHC FRET ratio 530/480, 1 h, at 20 µM, stronger effect = higher value

SMILES	inhibition	inhibition (retest duplicate average)
CC(C)Cn1c(N)c(C(=O)NCc2cccs2)c2nc3ccccc3nc21	72.8% (active)	89.8%
Cc1ccc(Cl)cc1NC(=O)c1ccccn1	-0.3% (inactive)	
Cc1cccc(-n2ncc(C#N)c2-n2cccc2)c1	-1.3% (inactive)	
Cc1ccc(Cn2c(C)nc3c(c2=O)c2nc4ccccc4nc2n3Cc2ccco2)cc1	46.8% (inactive)	
C/C(N)=C(/C#N)C(=O)COC(=O)C1CCN(C(=O)c2ccc(Cl)cc2)CC1	0.8% (inactive)	
O=c1c2ccccc2c(-c2ccccc2)nn1Cc1ccccc1	1.4% (inactive)	
CCC(C)(C)n1nnnc1CN1CCN(c2nc3ccc(C)cc3cc2C#N)CC1	54% (active)	79.1%
CCOC(=O)N1CC=C2C(C#N)=C(N)C(C#N)(C#N)[C@H](c3cccs3)[C@H]2C1	-18.3% (inactive)	
O=C(Nc1ccc2ccccc2c1)/C(=C\c1ccc2c(c1)OCO2)NC(=O)c1ccco1	-21.7% (inactive)	
COc1ccc(Cl)cc1S(=O)(=O)N1CCC(O)(c2ccc(Cl)cc2)CC1	-1.4% (inactive)	
CCC(C)(C)n1nnnc1C(c1cccs1)N1CCN(c2nc3ccccc3s2)CC1 (centres undefined)	-1% (inactive)	
COc1ccc(NC(=O)C(Br)C(C)C)cc1 (centres undefined)	2.9% (inactive)	
COc1ccc(CCN(C)CCN2C(=O)c3ccccc3C2=O)cc1OC	6.2% (inactive)	
O=C(C1CCCO1)N1CCN(C(=S)NC2CC2)CC1 (centres undefined)	-0.8% (inactive)	
COCCCn1c(CCC(=O)O)ccc1-c1ccc(F)cc1	26.6% (inactive)	
N#C/C(C(=S)Nc1ccccc1)=C1/NN=C(N2CCOCC2)N1c1ccccc1	25.1% (inactive)	
COc1c(O)ccc2c1CN1CCc3cc4c(cc3C1C2)OCO4 (centres undefined)	78% (active)	110%
N#Cc1c(C(F)(F)F)cc(-c2cccs2)nc1N1CCCCC1	82.5% (active)	79.2%
O=[N+]([O-])c1ccc(N2CCNCC2)cc1NCc1cccnc1	-3.2% (inactive)	
Cc1ccc(C(=O)O)cc1NC(=O)c1ccc(Cn2nc(C)c(Cl)c2C)o1	-2.9% (inactive)	
C=CCn1c(COc2ccccc2)nnc1SCC(=O)NCC(=O)OCC	0.8% (inactive)	
Cc1cccn2c(=O)c3cc(C(=O)N4COCC4(C)C)n(C)c3nc12	1.5% (inactive)	
COc1cccc2sc(NNC(=O)c3nc4ccccc4s3)nc12	3.6% (inactive)	
CCCn1c(=O)c2c(C(F)(F)F)cc(-c3cccs3)nc2n(CCC)c1=O	1.9% (inactive)	

SMILES	inhibition	inhibition (retest duplicate average)
Oc1ccc(Br)cc1C=Nc1ccc2[nH]ncc2c1	75.6% (active)	86.7%
O=c1[nH]c2ccccc2n2c(-c3ccccc3)nnc12	67.5% (active)	61.3%
O=C(CSc1nc2ccccc2o1)N/N=C/c1ccccc1C(=O)O	0.7% (inactive)	
CCCCN(C(=O)/C=C/c1ccco1)c1c(N)n(CC(C)C)c(=O)[nH]c1=O	8.5% (inactive)	
CC(C)n1c(-c2cccs2)nc2ccccc21	1.6% (inactive)	
O=c1c(-c2ccccc2)coc2cc(O)ccc12	-4.05% (inactive)	
N#CC1=C(N)OC2=C(C(=O)CCC2)C1C1CC=CCC1 (centres undefined)	4.6% (inactive)	
CCN1C(=O)/C(=C\N2CCN(c3ccccc3)CC2)SC1=S	-1.5% (inactive)	
Cc1nc2c(c(=O)n1Cc1ccco1)c1nc3ccccc3nc1n2Cc1ccccc1	51.6% (active)	50.7%
CCOC(=O)C(=CNNc1ccsc1C(=O)OC)C(=O)OCC	-1.9% (inactive)	
OC(COCC1COc2ccccc2O1)CN1CCN(c2ccc(F)cc2)CC1 (centres undefined)	0.5% (inactive)	
COc1ccc(N2C(=O)C(O)C2c2ccc(C)cc2)cc1 (centres undefined)	1.6% (inactive)	
CCOc1ccc2nc(NCCNS(=O)(=O)c3ccccc3)c(C#N)cc2c1	34% (inactive)	
Cc1cc(NC(C)C)n2c(nc3ccccc32)c1C#N	31% (inactive)	
COC(=O)C1=C(C)OC(N)=C(C#N)C1c1cc(OC)ccc1OC (centres undefined)	-18.1% (inactive)	
Cc1ccc(C)c(Cn2nnc3c(=O)[nH]c(C(=O)Nc4ccc(F)cc4)nc32)c1	1.2% (inactive)	
O=C1OC(/C=C/c2ccccc2)=NC/1=C/c1ccco1	-22.3% (inactive)	
NC(=O)Nc1ccccc1C(=O)NCCc1ccccc1	2.1% (inactive)	
O=C(NCCN1CCOCC1)c1ccc2c(c1)ncn2C1CCCC1	0.2% (inactive)	
O=C(Cn1c(-c2ccccn2)nc2ccccc21)NCCN1CCOCC1	-0.1% (inactive)	
CCc1ccc(C(=O)OCC(=O)NCC(F)(F)F)cc1	-1.7% (inactive)	
CN1CCN(S(=O)(=O)c2cccc(C(=O)O)c2)CC1	-1.8% (inactive)	
C=CCNC(=O)COC(=O)c1ccccc1C(=O)N(C)C1CCCCC1	-5.7% (inactive)	
CCCNC(=O)c1c(N)n(-c2ccc(S(N)(=O)=O)cc2)c2nc3ccccc3nc12	80.5% (active)	104%

SMILES	inhibition	inhibition (retest duplicate average)
CC1CC(C)CN(S(=O)(=O)c2cccc(C(=O)N3C(=O)c4cccc(N)c4C3=O)c2)C1 (centres undefined)	61.6% (active)	72.9%
CC(=O)Nc1cc2ccc(OC(C)=O)cc2oc1=O	58.6% (active)	119%
COc1ccc(C2/C=C\CN(CC(C)C)CC(=O)N2Cc2ccc(F)cc2)cc1 (centres undefined)	0.3% (inactive)	
CCN(CC)CCn1c(/N=C/c2cc(Br)ccc2O)nc2ccccc21	-10.6% (inactive)	
O=C(Nc1ccc(Cl)cc1)Nc1nnc(/C=C/c2ccccc2)s1	6.5% (inactive)	
Cc1ccc(C(=O)OC(C)CN2CCOCC2)cc1 (centres undefined)	-0.1% (inactive)	
COc1ccc(C2CC(c3cccs3)=NN2c2ccccc2)cc1 (centres undefined)	91% (active)	53.7%
c1ccc2cc3c(NCCN4CCOCC4)ccnc3cc2c1	78.2% (active)	71.5%
CCCCCCc1cc2cc(-c3nnc(-c4ccccc4)o3)c(=O)oc2cc1O	80.9% (active)	146%
O=C(CCc1n[nH]c(=O)[nH]c1=O)N/N=C/c1ccc(Br)o1	-0.8% (inactive)	
O=c1c2c(nc3cc(-c4cccc(Cl)c4)[nH]n13)CCCC2	-1.8% (inactive)	
COCCCn1c(-c2cccs2)nc2nc3ccccc3nc21	87.7% (active)	99.9%
CCN(CC)c1nc(-c2ccccc2)cc(C(F)(F)F)c1C#N	130% (active)	57.3%
Cc1cc(C)cc(NC(=O)NC2CCN(CC(=O)Nc3cccc(Cl)c3C)CC2)c1	0.9% (inactive)	
COc1ccc2c(CN3CCN(S(=O)(=O)c4cccs4)CC3)cc(=O)oc2c1	12.6% (inactive)	
CSc1c(SCc2ccccc2)cnn(Cc2ccccc2)c1=O	59% (active)	54.5%
CCn1c(NC(=O)c2ccccc2)c(-c2cccs2)c(=O)c2ccccc21	2.4% (inactive)	
CCOC(=O)CNC(=O)CSc1nnc(COc2ccc(Cl)cc2)n1CC	2.7% (inactive)	
CC(C)(C)c1cc(C(=O)N/N=C/c2ccc([N+](=O)[O-])s2)n[nH]1	-11.1% (inactive)	
O=C(COC(=O)/C=C/c1ccc2c(c1)OCO2)NC1CCS(=O)(=O)C1 (centres undefined)	0.9% (inactive)	
Cc1ccc(C(=O)NCC(=O)OCC(=O)Nc2cccc(S(=O)(=O)N3CCCC3)c2)cc1C	0.1% (inactive)	
CCC(C)OC(=O)C(C)Oc1ccc(-c2ccccc2)cc1 (centres undefined)	-4.2% (inactive)	
N#Cc1cnn2cc(CCN3CCOCC3)c(-c3ccc(F)cc3)nc12	-1.8% (inactive)	
Cc1ccccc1Cn1c(=O)[nH]c2ccccc21	-2% (inactive)	

SMILES	inhibition	inhibition (retest duplicate average)
CCc1ccc2oc(=O)cc(CN3CCCCC3C)c2c1 (centres undefined)	-0.5% (inactive)	
CCCc1cc(=S)n2c([nH]c3ccccc32)c1C#N	81.2% (active)	153%
Cc1ccc(-n2ncc3c(=O)n(-c4ccc(C)c(C)c4)c(-c4ccco4)nc32)cc1	1.4% (inactive)	
O=c1oc2c(CN3CCCCC3)c(O)ccc2c2c1CCCCC2	93.5% (active)	148%
Cc1ccc2c(CSc3nncs3)cc(=O)oc2c1	-1% (inactive)	
Cc1c(CCC(=O)O)c(=O)oc2cc3occ(-c4ccccc4)c3cc12	-3.4% (inactive)	
Cc1cc(=O)[nH]c2nnnn12	-4.2% (inactive)	
CN1C(=O)/C(=C/C=C2\SCCN2C)OC1=S	84.2% (active)	79.9%
O=C(Oc1ccccc1)Oc1ccc2c(c1)oc(=O)c1ccccc12	-17.7% (inactive)	
CC(=O)COc1ccc2c(-c3ccccc3)cc(=O)oc2c1	3.8% (inactive)	
COCCC(=O)Nc1ccc2c(c1)CN(C(=O)CCOC)CC2	-1% (inactive)	
COCCCn1c2nc3ccccc3nc2c2c(=O)n(Cc3ccc(Cl)cc3)c(C)nc21	7.3% (inactive)	
Cc1cc(C)c2nc(SCCC#N)nc(C)c2c1	-2.1% (inactive)	
N=c1oc2ccccc2cc1C(=O)N/N=C/c1ccccc1	-6.4% (inactive)	
Nc1[nH][nH]c(=O)c1N=Nc1ccc2c(c1)OCO2	-0.1% (inactive)	
Cc1ccnc(Nc2nc3ccccc3s2)n1	-5.4% (inactive)	
CN(C)c1ccnc2sc(C(=O)c3ccccc3)c(N)c12	39.2% (inactive)	
O=C(Oc1c(-c2ccco2)oc2ccccc2c1=O)c1cccnc1	92.5% (active)	70.6%
CCCN(CC(=O)Nc1ccc(OC)c(OC)c1)CC(=O)Nc1ccc(F)c(F)c1F	-1.9% (inactive)	
CCc1cccc2c(=O)c(C(=O)NCCCOC)c[nH]c12	1% (inactive)	
CCOC(=O)c1c(NC(=S)Nc2ccccc2C)sc2c1CCC2	4% (inactive)	
Cc1nc(C(=O)NCc2ccccc2)sc1C1(C)CC(c2cccnc2)=NO1 (centres undefined)	0.2% (inactive)	
